Assay results: the supplement of paper PMC6555819

What was measured:
Assay in all cases: PBM binding z-score (relative to random genomic background probes); higher = stronger binding; sequences stand for … in GC…GCGATTGACAGCGTAGAATGAAGG
[1] = system: FXR:RXRa (NR concentration 270 nM, RXRa partner concentration 90 nM)
Summary of the method: (§1)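 Regression normalization was applied to scanned fluorescence from custom Agilent 4×180K protein-binding microarrays. Before scanning, arrays were incubated 1 h with ligand-free nuclear receptor dimers, and binding was detected with antibodies against each partner (one per run). Binding z-scores use the random background probes as reference.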

[2] = system: LXRa:RXRa (NR concentration 270 nM, RXRa partner concentration 90 nM)
Summary of the method: as §1

[3] = system: LXRa homodimer (NR concentration 270 nM)
Summary of the method: as §1

[4] = system: LXRb:RXRa (NR concentration 270 nM, RXRa partner concentration 90 nM)
Summary of the method: as §1

[5] = system: LXRb homodimer (NR concentration 270 nM)
Summary of the method: as §1

[6] = system: PPARa:RXRa (NR concentration 270 nM, RXRa partner concentration 90 nM)
Summary of the method: as §1

[7] = system: PPARg:RXRa (NR concentration 180 nM, RXRa partner concentration 90 nM)
Summary of the method: as §1

[8] = system: PPARg:RXRa 270nM:90nM, anti-RXR (NR concentration 270 nM, RXRa partner concentration 90 nM)
Summary of the method: as §1

[9] = system: PPARg:RXRa 30nM:10nM, anti-RXR (NR concentration 30 nM, RXRa partner concentration 10 nM)
Summary of the method: as §1

[10] = system: PPARg:RXRa 90nM:30nM, anti-RXR (NR concentration 90 nM, RXRa partner concentration 30 nM)
Summary of the method: as §1

| Sequence | PBM binding z-score [1] | PBM binding z-score [2] | PBM binding z-score [3] | PBM binding z-score [4] | PBM binding z-score [5] | PBM binding z-score [6] | PBM binding z-score [7] | PBM binding z-score [8] | PBM binding z-score [9] | PBM binding z-score [10] |
| --- | --- | --- | --- | --- | --- | --- | --- | --- | --- | --- |
| CCCGCTAGGTCAATGGTCAGCTAAAGCAGCTCGC | 3.1 | 2.28 | -0.0501 | 1.61 | 0.293 | 3.18 | 5.11 | 5.22 | 3.41 | 5.01 |
| ATCGAAGGGTCGTGAGGTGAGTATACAGAAAGGC | 2.2 | 1.7 | -0.107 | 1.58 | 0.162 | 3.34 | 1.74 | 1.77 | 0.78 | 1.23 |
| TCTTGTAGATCGAAGGTTAAGAAAGCCGAAGCCT | 0.669 | 0.667 | -0.334 | 0.511 | -0.593 | 2.25 | 3.11 | 5.23 | 4.1 | 5.26 |
| ACTATTAGTTGAGACGAGGGCCACCGATAGGTTG | -0.105 | -0.102 | -0.224 | -0.593 | 0.0596 | -0.508 | 0.594 | -0.159 | 0.0911 | -0.12 |
| AACTCTAGGTAACAAGTTCAGTGAAAGAGAGGAC | 0.335 | 0.477 | 0.364 | 0.379 | -0.166 | 1.58 | 1.32 | 1.72 | 0.492 | 1.31 |
| CGTCCAAGGTCATAGGCGGTCAGTGAAGACAGAT | 7.45 | 6.83 | 2.89 | 4.79 | 0.324 | 5.55 | 4.7 | 5.18 | 1.82 | 3.6 |
| AGTCAAAGTTCAGGACTAGGTAACGTAAAGCACG | 3.95 | 3.56 | 1.18 | 1.7 | 0.0894 | 3.41 | 4.81 | 5.05 | 2.27 | 4.21 |
| AGAATGAGGTTATTAAGATCAGGGAGTTGCGGTC | 1.77 | 1.34 | 0.175 | 1.29 | 0.183 | 2.49 | 1.37 | 2.07 | 0.61 | 1.5 |
| TTACCAAGGTGATGGTCGTTGATCCCTCTGTAGA | 0.274 | 0.0639 | -0.222 | 0.219 | -0.598 | 0.442 | -0.08 | 0.334 | 0.217 | 0.0112 |
| CCTTACGGGTCACACCAGGTTATAGCATCGGAGT | 5.86 | 6.35 | 1.01 | 4.08 | 0.198 | 5.2 | 5.14 | 4.95 | 2.28 | 3.6 |
| CCTAGCAGGCAAATCTGGGTCACTCAAGGCTTGA | 0.679 | 1.35 | -0.33 | 0.851 | -0.654 | 3.07 | 2.26 | 2.58 | 0.128 | 1.8 |
| ATCGCAAGGTCGAGGTGAGTATAGAGAAAGGGAA | 1.56 | 0.947 | -0.582 | 0.995 | -0.275 | 2.5 | 1.05 | 0.957 | 0.1 | 0.379 |
| ATACCAAGGTGATCGTGAGGTCGCTGATACTAAC | 1.23 | 0.653 | 0.154 | 0.766 | -0.474 | 1.15 | 0.701 | 0.558 | -0.172 | 0.198 |
| CTACAAAGGTGAACAAGGTCGTTGATTACTATTC | 2.91 | 2.94 | 0.453 | 3.1 | -0.0435 | 4.39 | 3.3 | 3.46 | 0.912 | 2.84 |
| CAAACTCGGTCAAGGTCAAAGTCGGTTTGTGCCA | 5.73 | 5.09 | 3.66 | 3.81 | 1.02 | 4.81 | 4.76 | 4.8 | 2.42 | 3.93 |
| CGAACGAGGGCATGAGTTGATAGCAAATGCCGAT | 0.545 | 0.339 | -0.654 | 0.279 | -0.902 | 1.71 | 1.35 | 1.57 | 0.0506 | 0.976 |
| AGAATGAGGTTACCACAGATCAGGGAAACGCTTG | 1.97 | 6.39 | -0.0372 | 3.08 | -0.518 | 3.53 | 2.72 | 2.65 | 1.11 | 1.73 |
| TTGCCAAGGTGAGCTGAGGTCGTTGATCCAACTC | 1.5 | 0.918 | -0.266 | 0.415 | -1.74 | 1.46 | -0.358 | 0.302 | -0.768 | -0.564 |
| TAGCCTAGGTCATGCGGACCAGTATAGTGTCGGC | 3.93 | 3 | 0.318 | 1.59 | -0.198 | 3.33 | 1.99 | 2.5 | 0.202 | 1.38 |

| Sequence | PBM binding z-score [1] | PBM binding z-score [2] | PBM binding z-score [3] | PBM binding z-score [4] | PBM binding z-score [5] | PBM binding z-score [6] | PBM binding z-score [7] | PBM binding z-score [8] | PBM binding z-score [9] | PBM binding z-score [10] |
| --- | --- | --- | --- | --- | --- | --- | --- | --- | --- | --- |
| CTCGAAACGTCGTGCTCAGGTGAGTATACCAAAC | -0.453 | -0.656 | -0.383 | -0.688 | -0.52 | -0.553 | -0.362 | -0.781 | -0.655 | -0.34 |
| CCCAGTTGGTCAAGGTCACACACGCTATAGGTAC | 4.07 | 4.03 | 2.72 | 3.8 | 0.738 | 4.18 | 3.3 | 3.56 | 1.14 | 2.57 |
| TCTAGCAGGCCAGAGGGTCACTCCAGAGGTACGG | 0.862 | 0.694 | -0.544 | 0.582 | -0.995 | 1.91 | 1.19 | 2.54 | 1.72 | 2.31 |
| TCGAGTTGGTTAGGGGCATTCAGAATGGCGTCGA | 0.222 | 0.121 | -0.233 | 0.793 | -0.112 | 0.575 | -0.307 | 0.595 | 0.687 | 0.343 |
| TCATATAGGTAAAAGGTGCAAGTCGGTGTGGTAA | 1.29 | 1.09 | 0.188 | 1.25 | 0.0143 | 3.34 | 5.37 | 5.97 | 5.85 | 6.52 |
| AGAACGAGGGCACGCTGAGTTGATAGTAGAGTAG | 0.725 | 0.439 | -0.765 | 0.35 | -0.699 | 2.1 | 1.94 | 1.62 | 0.448 | 0.971 |
| ATCGAAAGGTCGAAGGTGAGGATACCCACCCGAA | 4.08 | 3.68 | 0.155 | 2.73 | 0.724 | 4.69 | 4.61 | 5.07 | 2.25 | 4.11 |
| ATATGTAGGTTATCGGGTCATTCTGTTTGCGCAT | 3.44 | 3.6 | 2.23 | 3.26 | 1.27 | 4.93 | 6.86 | 6.16 | 3.52 | 5.94 |
| AGAACGAGAGCACGCTGAGTTGATAGCAGAGTAG | -0.802 | -0.854 | -0.51 | -0.91 | -1.27 | -0.425 | 0.523 | -0.601 | -0.701 | -0.842 |
| ATCGAAAGGTCGACGAGGTTAGTATACACCGTTT | 4.41 | 3.75 | 0.309 | 3.11 | 0.782 | 4.33 | 2.6 | 3.04 | 0.863 | 2.24 |
| CGTCCAAGGTCAGCAGGTCGGTGAAAGCGACGTG | 5.28 | 3.29 | -0.232 | 2.07 | -0.502 | 4.33 | 2.97 | 3.45 | 0.508 | 2.15 |
| TAGCCTAGGTCATTCAGGGGCCAGTACAGAAAGC | 4.86 | 4.11 | 0.86 | 3.16 | 0.986 | 3.6 | 2.29 | 2.39 | 0.132 | 1.25 |
| CAAACTAGGTCACCGGAAGGTCAAAGCCCGCATG | 6.08 | 5.95 | 4.27 | 5.11 | 1.45 | 6.06 | 9.85 | 7.89 | 5.9 | 7.57 |
| GGAGCGAGGGCAAAGTTGATAGCATCTGTCGACG | 0.977 | 0.574 | -0.435 | 0.182 | -0.792 | 2.54 | 3.16 | 4.11 | 2.37 | 3.6 |
| CCTATTAGTCGACCATAAGGGCAACCGAAGCTCG | 0.245 | 0.0274 | -0.217 | 0.208 | 0.406 | 0.539 | 0.531 | 0.353 | -0.22 | 0.358 |
| ACTAGCAGGCCAAGTTTGGGACACTCAAACAAAG | -0.139 | -0.665 | -0.588 | -0.515 | -0.807 | -0.478 | 0.0502 | -0.814 | -0.775 | -0.548 |
| AGAATGAGGTTATTAAGATCAGGGAATTGCGGTC | 1.82 | 1.51 | 0.178 | 1.26 | -0.237 | 2.39 | 1.44 | 1.72 | 0.425 | 0.999 |
| TGTCAAATTTCAAAGGTAACGTAAGTATCCACAC | 0.556 | 0.784 | -0.0184 | 0.869 | 0.492 | 0.954 | 0.712 | 1.41 | 1.62 | 1.41 |
| ACTTGCGGGTCAACGAGGTTATAGCACGCGTATA | 6.24 | 4.45 | 0.548 | 4.2 | 0.327 | 5.46 | 5.47 | 5.43 | 2.04 | 4.42 |
